Measurements as given in the supplement of paper PMC7411054.
Where a name gives a salt, the structure may show the parent alone.

tested on: WPMY1-CANX-COX4; experiment: lowest phenotypically active concentration; higher = less potent; conditions: treatment time: 24 h
In short: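 Each of fifteen gene-edited A549, HepG2 and WPMY1 reporter lines, marked with BFP for segmentation and GFP and RFP/FusionRed, was treated in four wells at 0.3, 1, 3 or 9 µM for 24 h prior to live imaging. Normalisation of per-well live-cell features used solvent control wells. Deviation needed ≥3 of 4 wells beyond the 95th percentile of control Euclidean distances, and reproducibility needed a median replicate Pearson correlation above the 95th percentile of non-replicates. Both were required for phenotypic activity.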

Row | SMILES | lowest phenotypically active concentration [µM]
1 | Nc1nc(Cl)nc2c1ncn2[C@@H]1O[C@H](CO)[C@@H](O)[C@@H]1F [clofarabine] | 9
2 | Cc1nc(Nc2ncc(C(=O)Nc3c(C)cccc3Cl)s2)cc(N2CCN(CCO)CC2)n1 [dasatinib] | ≤ 0.3
3 | O=C(NCc1cccc(O)c1)Nc1nc(-c2ccncc2)cs1 [RKI 1447 dihydrochloride] | ≤ 0.3
4 | CC(C)n1nc(-c2cc3cc(O)ccc3[nH]2)c2c(N)ncnc21 | 1
5 | COc1ccc(-c2ccc3ncc4c(c3c2)n(-c2ccc(N3CCNCC3)c(C(F)(F)F)c2)c(=O)n4C)cn1 | ≤ 0.3
6 | CC(C)(C)c1cnc(CSc2cnc(NC(=O)C3CCNCC3)s2)o1 | ≤ 0.3
7 | O=C(O)c1ccc(Nc2ncc3c(n2)-c2ccc(Cl)cc2C(c2c(F)cccc2F)=NC3)cc1 | 3
8 | COc1ccc(S(=O)(=O)N(C(C)=O)c2ccccc2/C=C/c2cc[n+]([O-])cc2)cc1 | 3
9 | CC(C)(C)Nc1nc(Nc2ccc(C(N)=O)cc2)cc(N)c1C#N | 9
10 | Nc1cccc(-c2cc3c(Oc4cccc(O)c4)ncnc3[nH]2)c1 | 9
11 | c1ccc2c(c1)Cc1c(Nc3ccc4c(c3)OCCO4)n[nH]c1-2 | 3
12 | Cc1c(NC(=O)OC[C@@H]2COCCN2)cn2ncnc(Nc3ccc4c(cnn4Cc4cccc(F)c4)c3)c12 | 3
13 | CCC(=O)N1CCN(c2ccc(-n3c(=O)ccc4cnc5ccc(-c6cnc7ccccc7c6)cc5c43)cc2C(F)(F)F)CC1 [Torin 1] | ≤ 0.3
14 | COc1c(Nc2cc(C)[nH]n2)nc(Sc2ccc(S(=O)(=O)Cc3cccc([N+](=O)[O-])c3F)cc2F)nc1N1CCOCC1 [Centrinone] | 3
15 | COc1cc2c(NC3CCN(C(C)C)CC3)nc(N3CCC(F)(F)CC3)nc2cc1OCCCN1CCCC1 | 1
16 | CC(=O)c1c(C)c2cnc(Nc3ccc(N4CCNCC4)cn3)nc2n(C2CCCC2)c1=O | 3
17 | CN1c2ccccc2C(=O)N2CCc3c([nH]c4ccccc34)[C@H]21 [Evodiamine] | 1
18 | CO[C@H]1C=CC=C(C)C(=O)NC2=CC(=O)C(NCCN(C)C)=C(C[C@@H](C)C[C@H](OC)[C@H](O)[C@@H](C)C=C(C)[C@@H]1OC(N)=O)C2=O [17-DMAG hydrochloride] | ≤ 0.3
19 | Cc1noc(C)c1-c1cc(O)cc(C(O)c2ccccc2)c1 (centres undefined) | 3
20 | O=C(Nc1ccc(-c2ccnc(Nc3ccc(N4CCOCC4)cc3)n2)cc1)[C@@H]1CCCN1 | 3

Row | SMILES | lowest phenotypically active concentration [µM]
21 | NC1(C(=O)N[C@@H](CCO)c2ccc(Cl)cc2)CCN(c2ncnc3[nH]ccc23)CC1 | 1
22 | NC(=O)Nc1cc(-c2cccc(F)c2)sc1C(=O)N[C@H]1CCCNC1 [AZD 7762 hydrochloride] | ≤ 0.3
23 | COc1cc2nc(-c3cc(F)ccc3O)nc(N[C@@H]3CNC[C@H]3C(C)(C)O)c2cc1OC | 1
24 | Cc1c[nH]c2nccc(Oc3c(F)cc(Nc4cc(Cl)nc(N)n4)cc3F)c12 | ≤ 0.3
25 | C[C@H]1[C@H]2CC[C@H]3[C@@H]4CC=C5C[C@@H](N(C)C)CC[C@]5(C)[C@H]4CC[C@]23CN1C [Conessine] | 3
26 | CON(C)C(=O)N1N=C(c2cc(F)ccc2F)S[C@@]1(CCCN)c1ccccc1 [ARRY 520 trifluoroacetate] | ≤ 0.3
27 | CC[C@H](CO)Nc1nc(NCc2ccc(-c3ccccn3)cc2)c2ncn(C(C)C)c2n1 | ≤ 0.3
28 | Oc1cccc(-c2nc(N3CCOCC3)c3oc4ncccc4c3n2)c1 [PI 103 hydrochloride] | ≤ 0.3
29 | COc1cc(/C=C/c2ccc(OC)cc2OC)cc(OC)c1 | 1
30 | COc1cc2c(cc1-c1c(C)noc1C)ncc1[nH]c(=O)n([C@H](C)c3ccccn3)c12 [I-BET 151 dihydrochloride] | 3
31 | COc1cccc(-c2cc(F)ccc2[C@H]2Cc3nc(N)nc(C)c3C(=O)N2)n1 | ≤ 0.3
32 | COc1cc(C(=O)NC2CCN(C)CC2)c(F)cc1Nc1ncc2c(n1)N(C1CCCC1)CC(F)(F)C(=O)N2C [TAK 960 hydrochloride] | 1
33 | CC[C@]1(O)C[C@@H]2CN(CCc3c([nH]c4ccccc34)[C@@](C(=O)OC)(c3cc4c(cc3OC)N(C=O)[C@H]3[C@@](O)(C(=O)OC)[C@H](OC(C)=O)[C@]5(CC)C=CCN6CC[C@]43[C@@H]65)C2)C1 [vincristine] | ≤ 0.3
34 | OC[C@H]1O[C@@H](n2cnc3c(NCc4ccco4)ncnc32)[C@H](O)[C@@H]1O [Kinetin riboside] | 3
35 | N#Cc1c(C2CCNCC2)cc(-c2c(O)cccc2OCC2CC2)nc1N | 3
36 | C=CC(=O)Nc1cccc(Nc2nc(Nc3ccc(OCCOC)cc3)ncc2F)c1 | 3
37 | COc1cc(N2CCC(N3CCN(C)CC3)CC2)ccc1Nc1ncnc(Nc2ccccc2S(=O)(=O)C(C)C)n1 | 3
38 | Fc1ccccc1CNCc1ccc(-c2ccnc3[nH]ccc23)cc1 [OXA 06 dihydrochloride] | ≤ 0.3
39 | C[C@H]1COCCN1c1cc(C2(S(=O)(=O)C3CC3)CC2)nc(-c2ccc(NC(=S)NCCO)cc2)n1 | ≤ 0.3
